# The list is not random: actives were taken first. Their share in the collection is about 12%.
# Pf growth 48h: P. falciparum growth inhibition at 48 hours (one generation) | P. falciparum luciferase growth in erythrocytes, 48 h | Potency, µM (highest dose often 28.7 µM), without a hit: at the top dose activity change, negative = inhibition, most hits filed as inhibitors | 310,000 tested, 5.9% active; also: % is scaled to controls: 0 for no effect and ±100 for the full control effect
#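 Parasite viability was followed by luminescence of a genomically integrated firefly luciferase. Cultures held 0.1% parasitemia at 2% hematocrit (final), incubated under 5% CO2 at 37 C.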
# SARS PLpro yeast: inhibitors of SARS-CoV papain-like protease in yeast. S. cerevisiae expressing SARS-CoV PLpro, growth rescue. Potency, µM (top dose mostly 32.9 µM), inactives show at the highest dose activity, positive = growth rescue, most hits filed as activators. 330,000 tested, 0.19% active. AID 485353; calls by dose curve; also: 0% is about no effect; nearly all actives have a fitted effect of over 55% in size
# Sm TGR block: blocks Schistosoma mansoni thioredoxin glutathione reductase | Q962Y6 | purified TGR, DTNB reduction, TNB absorbance 405 nm | Potency, µM (doses to about 114 µM), for inactives: at the top dose activity change, negative = inhibition, most hits filed as inhibitors | 360,000 tested, 3% active | AID 485364; also: % is scaled to controls: 0 for no effect and ±100 for the full control effect; nearly all actives have a fitted effect of over 60% in size
#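 TGR 20 nM + NADPH 100 uM (dispensed conc.), cpd preinc 15 min RT; start with NADPH (500 uM addition) then DTNB (15 mM addition). Kinetic TNB absorbance, 405 nm filter. Four-parameter Hill fit across titration.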
# Pf growth 96h: P. falciparum growth inhibition at 96 hour, primary screen for plastid delayed-death inhibitors; P. falciparum luciferase reporter growth, 96 h; Potency, µM (top dose mostly 28.7 µM), for the others: at the highest dose activity change, negative = inhibition, hits mostly inhibitors; 320,000 tested, 6.9% active; also: % is scaled to controls: 0 for no effect and ±100 for the full control effect
#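 Infected RBCs, 2% Hct / 0.05% parasitemia final; luciferase-reporter P. falciparum; cpd 96 h, 37 C, 5% CO2; luciferase detection reagent; luminescence.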
# Active calls of the source: *; ? = inconclusive; / = no result given. Unless noted, calls follow the shape of the dose curve; as a rule, active = well fitted curve in the direction sought with a large enough effect; inconclusive = small, poorly fitted or top-dose-only effect, or another doubt; inactive = no such curve, though single readings can be large; an effect the other way counts as inactive or inconclusive. Potency is read from the fitted curve at half-maximal effect.
SMILES,Pf growth 48h,SARS PLpro yeast,Sm TGR block,Pf growth 96h
Cc1ccc2[nH]c3c(c2c1)CCCC3NC(=O)CCl (stereo unspecified),2.33µM*,-11.7%,44.7µM*,13.1µM*
Cc1ccc(C(=O)N/C(=C\c2ccc(-c3ccccc3[N+](=O)[O-])o2)C(=O)NCCCN(C)C)cc1,2.62µM*,1.9%,8.91µM*,5.22µM*
CCc1cccc(NS(=O)(=O)c2c(C)n[nH]c2C)c1,?,-3.2%,-6.2%,13.1µM*
Cc1ccc(-n2c(=O)[nH]c3cc(C(=O)NCCc4ccccc4)ccc3c2=O)cc1,/,/,1.8%,/
CC(=O)Cc1cc(O)c2ccccc2c1OC(=O)c1ccccc1,13.1µM*,-0.9%,/,9.8%
O=C(COc1cc2oc(=O)c3c(c2cc1Cl)CCC3)NCc1ccccn1,27.3%,4.3%,12.8%,46.1%
Cc1nn2c(nc(N3CCCCC3)c3ccccc32)c1C=O,3.29µM*,-1.1%,-1.8%,5.22µM*
CCOC(=O)CSC1=NC(=O)/C(=C/c2ccc(OC)cc2)S1,52.0%,-83.7%,6.31µM*,-1.9%
COC(=O)/C(=C/c1cn(C)c2ccccc12)[N+](=O)[O-],-5.0%,2.7%,?,?
COc1ccc(NS(=O)(=O)c2c(F)cc(F)c(Cl)c2F)cc1S(=O)(=O)N1CCCCC1,-1.6%,0.7%,0.0%,-0.4%
CC(C)(C)OC(=O)CC[C@@H](C(=O)NCCCCCCCCCCC(=O)N1CCN(C(=O)OC(C)(C)C)CC1)n1cc(CCCCCNC(=O)OC(C)(C)C)nn1,0.37µM*,-25.1%,-15.5%,0.329µM*
O=C(Cn1c(=O)n(Cc2ccc3c(c2)OCO3)c(=O)c2ccccc21)N1CCCc2ccccc21,10.4µM*,-5.4%,-6.0%,/
O=C(OCC(=O)N1CCN(C(=O)c2ccco2)CC1)c1ccccc1OCc1ccccc1,-8.3%,7.0%,?,11.7µM*
CCOc1ccccc1N1Cc2cc(C)c(C)cc2C1,13.1µM*,6.9%,?,?
CCOC(=O)C(C)Nc1ncnc2onc(C)c12 (stereo unspecified),/,/,0.2%,/
CC(NC(=O)C12CC3CC(C1)CC(n1cncn1)(C3)C2)C12CC3CC(CC(C3)C1)C2 (stereo unspecified),11.7µM*,2.0%,-0.2%,11.7µM*
O=c1n(Cc2ccc(Cl)cc2)c2ccccc2c2nc(-c3ccccc3)nn12,/,/,-6.7%,/
COc1cccc(CN2CC(C(=O)NC3CCC3)CCC2=O)c1 (stereo unspecified),-10.9%,20.8%,-0.6%,-43.9%
COc1ccc2sc(N(CCCN(C)C)C(=O)c3ccc(S(=O)(=O)N4CCCc5ccccc54)cc3)nc2c1,7.38µM*,2.0%,-3.8%,8.28µM*
Cc1cccc(CCNC(=O)C2CCN(c3ncnc4c3nc3n4CCCCC3)CC2)c1,/,/,1.8%,/
N#Cc1nc(COc2ccccc2F)oc1NCc1ccc(F)cc1,/,-3.6%,25.1µM*,12.4%
Cc1ccc(NC(=O)Cn2cc(C(=O)c3ccco3)c3ccccc32)cc1,/,/,-3.3%,/
COc1ccc(NS(=O)(=O)c2cc(NC(=O)C3CCCO3)ccc2N2CCCC2)cc1 (stereo unspecified),-2.9%,-1.9%,-6.8%,-23.0%
CC(NC(=O)c1ccc2c(c1)N(Cc1cccc(F)c1)C(=O)c1ccccc1S2)c1ccccc1 (stereo unspecified),/,/,10.7%,/
CCc1ccc(Cn2nnc(C(=O)Nc3ccc(OC)cc3OC)c2N)cc1,/,-3.0%,2.4%,7.38µM*
SMILES,Pf growth 48h,SARS PLpro yeast,Sm TGR block,Pf growth 96h
O=C(c1ccccc1)c1cc(F)c(N2CCOCC2)cc1Cl,9.3%,-16.8%,-18.0%,9.28µM*
COc1ccc(NC(=O)CN(C)C(=O)c2cccc(S(=O)(=O)N3CCN(Cc4ccccc4)CC3)c2)cc1,-7.6%,2.8%,-11.2%,-78.3%
Cc1ccc2c(ccc[n+]2CC(=O)c2ccccc2)c1,14.7µM*,?,?,-4.8%
O=c1oc2c(CN3CCCCC3)c(O)ccc2cc1-c1nc2ccccc2[nH]1,?,1.4%,-1.6%,10.4µM*
C#CCOCCOCCOCCNc1nc(N2CCN(C(=O)Cn3cc(CCCN=C(N)N)nn3)CC2)nc(N2CCN(C(=O)[C@H]([C@@H](C)CC)n3cc(CCC(=O)O)nn3)CC2)n1,-10.7%,1.4%,-18.0%,-14.7%
CC(C)(C)C1CCC2(CC1)Nc1cccc3cccc(c13)N2,?,-11.2%,45.3%,140.6%
CCCCn1c(N)c(N(CC(C)C)C(=O)c2cccc(S(=O)(=O)N(C)c3ccc(C)cc3)c2)c(=O)[nH]c1=O,6.57µM*,-7.6%,-8.3%,?
CCS(=O)(=O)N1CC(=O)N(c2cccc(Cl)c2C)C(C)(C(=O)NC2CCCCC2)C1 (stereo unspecified),/,/,4.8%,/
O=C(NCC(c1cccs1)S(=O)(=O)c1cccs1)c1cccc(F)c1 (stereo unspecified),/,/,20µM*,/
COc1cc(/C=C/C(=O)OCC(=O)Nc2ccc([N+](=O)[O-])cc2)ccc1O,?,-1.1%,-9.5%,?
O=C(NC1CCN(C(=S)Nc2ccccc2)CC1)C1CCCCC1,2.4%,-0.7%,-7.3%,?
Cc1c(C(=O)NCCCN2CCCCC2)oc2ccc3c(c12)C(O)CC1(CCCCC1)O3 (stereo unspecified),8.28µM*,-1.4%,-11.8%,22.0%
O=C(c1c(F)cccc1F)N1CCN=C1SCc1ccccc1,-9.5%,-0.4%,19.1%,-1.8%
CCn1c(C(=O)N2CCC(C(=O)NCCc3ccc(C)cc3)CC2)cc2sccc21,/,/,7.2%,/
C[C@H]1CN=C2N(CCNC(=O)CCC3CCCCC3)[C@H](Cc3ccc(O)cc3)CN21,5.0%,0.5%,-27.3%,11.7µM*
CCSC1=NC2(CCCCC2)Nc2sc3c(c21)CCCC3,/,-2.9%,56.2µM*,2.62µM*
Cc1ccc(NC(=S)Nc2ccccn2)c(C)c1,57.9%,-2.2%,?,?
Cc1ccc(N(CC(=O)NCCc2ccc(Cl)cc2)S(=O)(=O)c2c(C)noc2C)cc1,-4.8%,3.9%,-4.0%,2.33µM*
COc1ccc(S(=O)(=O)N2CCOCC2)cc1NC(=O)CN1CCC(Cc2ccccc2)CC1,11.7µM*,1.0%,-5.5%,4.65µM*
c1ccc(-c2nnc(-c3ccccc3)nn2)cc1,?,-1.3%,17.6%,?
COc1ccc(-c2nn(-c3ccccc3)cc2/C=C/C(=O)N2CCN(c3ccccn3)CC2)cc1,?,-3.4%,23.5%,10.4µM*
CCc1ccccc1NC(=O)CCN1C(=O)C2CC=CCC2C1=O (stereo unspecified),27.0%,-0.9%,7.5%,11.7µM*
Cc1ccccc1NC(=O)c1ccc(NC(=O)C2CC(=O)OC23CCCCC3)cc1 (stereo unspecified),13.1µM*,0.5%,7.4%,27.0%
C=CCn1c(O)c(N=Nc2nc3ccccc3c(=O)n2-c2ccccc2)c2ccccc21,13.1%,0.7%,0.0%,?
O=C(CCl)Nc1cccn2ncnc12,10.4µM*,?,-9.5%,/
Cc1cc(OCCOCCNCc2ccccc2)ccc1C(C)C,?,-4.7%,2.5%,7.38µM*
Cn1c(=O)c2c(nc(SCC(=O)Nc3ccc(OC(F)(F)F)cc3)n2Cc2cccc(C(F)(F)F)c2)n(C)c1=O,/,/,-6.3%,/
O=C1c2ccccc2C(=O)c2c1oc(C(F)(F)F)c2C(=O)c1ccccc1,?,-24.7%,-33.2%,0.131µM*
